Screening data: PubChem, several laboratories
Hits are enriched below; roughly 1.5% of the tested compounds scored in any of these assays.
CRFR2-BP antag: antagonists of CRF-BP/CRF-R2 complex, primary screen, cell-based, HEK293, calcium dye fluorescence, uHTS; CRF-induced calcium fluorescence; inhibition, % at 11.8 µM; 0.59% of 350,000 active; AID 588475, 2011;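 active = inhibition of the ligand-induced calcium signal above about 50% at the single tested concentration, limit read from the data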
CRFR2-BP ag: agonists of CRF-BP/CRF-R2 complex, primary screen, cell-based, HEK293, calcium dye fluorescence, uHTS; calcium dye fluorescence (FLIPR); percent of saturating CRF peptide response; activation, % at 13.2 µM; 0.46% of 350,000 active; AID 588473, 2011;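 active = activation of at least 50%, plus an integration ratio under a set limit after plate pattern correction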;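 also: plate controls were neutral control wells without compound for no effect and CRF at EC100 for full effect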
V-ATPase pH: regulators of yeast V-ATPase proton pumping, primary screen, pHLuorin cytosolic pH fluorescence | S. cerevisiae | response, % at 10 µM | 0.37% of 350,000 active | AID 504577, 2011; in the data active = response mostly above about 7.3%, no sharp cut-off; inactive = mostly below about 5.4%; also: actives read high
NTR1 agonist: agonists of human NTR1, primary screen, imaging, U2OS cells, beta-arrestin-GFP, high content. 0.17% of 330,000 active. activation, % at 20 µM. NTR1-U2OS beta-arrestin-GFP spot imaging, agonist mode;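 active = activation at or above 40% of the spot to cytoplasm intensity ratio, with at least 20 cells analyzed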;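 also: 0% = DMSO without peptide and 100% = 100 nM NTR1 peptide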
Target sequence (P30989 whole entry, looked up): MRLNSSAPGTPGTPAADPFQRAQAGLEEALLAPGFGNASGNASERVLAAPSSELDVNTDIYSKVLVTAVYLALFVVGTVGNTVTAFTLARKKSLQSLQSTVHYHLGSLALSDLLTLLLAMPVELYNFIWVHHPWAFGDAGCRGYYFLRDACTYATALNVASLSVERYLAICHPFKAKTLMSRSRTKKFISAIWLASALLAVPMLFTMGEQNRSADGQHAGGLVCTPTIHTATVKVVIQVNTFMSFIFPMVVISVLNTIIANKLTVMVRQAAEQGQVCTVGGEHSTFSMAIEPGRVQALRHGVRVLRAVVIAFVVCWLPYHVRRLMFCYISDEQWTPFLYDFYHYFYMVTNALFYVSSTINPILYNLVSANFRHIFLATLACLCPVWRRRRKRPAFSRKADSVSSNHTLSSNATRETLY
VATPase regulator: yeast V-ATPase proton pumping modulators, confirmation, S. cerevisiae, pH-sensitive GFP, second cherry-pick; shares compounds with V-ATPase pH; S. cerevisiae pHLuorin cytosolic pH, V-ATPase proton transport; response, % at 10 µM; 2% of 980 active; in the data active = response above about 24%;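 also: plate controls were vehicle wells for no effect and positive control wells for full effect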
* = called active by the depositor.

Screening Cc1cccc(OCCCn2ccnc2)c1 returned CRFR2-BP antag -6, CRFR2-BP ag 0, V-ATPase pH -1 and NTR1 agonist 1.
For N#CCc1c(C#N)c(N)nc(N2CCCC(O)C2)c1C#N (stereo unspecified) the results were CRFR2-BP antag 2, CRFR2-BP ag 2, V-ATPase pH 11*, NTR1 agonist -1 and VATPase regulator 0.
`COC(=O)c1cn(NC(=O)Cc2ccccc2Br)c(=O)c2ccccc12` gave CRFR2-BP antag -6, CRFR2-BP ag -1, V-ATPase pH 9.1*, NTR1 agonist 0 and VATPase regulator -3.
For Cn1cccc1C(=O)OCC(=O)N1CCN(c2ccccc2)CC1 the results were CRFR2-BP antag 13, CRFR2-BP ag -2, V-ATPase pH 9.8*, NTR1 agonist 0 and VATPase regulator 3.
`Cc1nnc(SCC(=O)N2CCCCCC2)n(N)c1=O` gave CRFR2-BP antag 6, CRFR2-BP ag 4, V-ATPase pH 8.0*, NTR1 agonist -1 and VATPase regulator -3.
CCCCC(CC)CNC(=O)CN1C(=O)NC2(CCc3ccccc32)C1=O (stereo unspecified) was read as CRFR2-BP antag 3, CRFR2-BP ag 0, V-ATPase pH -1 and NTR1 agonist 0.
COc1cc(CC(NC(C)=O)C(=O)NC2CCN(C(=O)Nc3ccccc3Cl)CC2)cc(OC)c1 (stereo unspecified) was read as CRFR2-BP antag 2, CRFR2-BP ag -1, V-ATPase pH 11 and NTR1 agonist 0.
`N#CC1=C(N)N(c2ccccc2)C2=C(C(=O)CCC2)C1c1ccsc1` (stereo unspecified) gave CRFR2-BP antag -10, CRFR2-BP ag 1, V-ATPase pH 10*, NTR1 agonist 5 and VATPase regulator -3.
For O=C1C=C(c2ccc(C(=O)O)cc2)C[C@@H](c2ccc(F)cc2)C1 the results were CRFR2-BP antag -7, CRFR2-BP ag 1, V-ATPase pH 9.7*, NTR1 agonist 3 and VATPase regulator -1.
For CC(=O)c1cnc(Oc2cc(Cl)ccc2Cl)nc1C the results were CRFR2-BP antag 15, CRFR2-BP ag -2, V-ATPase pH 5 and NTR1 agonist -2.
For Cc1ccc(C(=O)Nc2ncc(C)s2)o1 the results were CRFR2-BP antag 23, CRFR2-BP ag -1, V-ATPase pH 8.8*, NTR1 agonist 1 and VATPase regulator 0.
Screening CCOC(=O)Nc1c2ccccc2nc2ccccc12 returned CRFR2-BP antag 7, CRFR2-BP ag -1, V-ATPase pH -2, NTR1 agonist 0 and VATPase regulator -48.
O=C(NCCCc1ccccc1)c1ccc(F)cc1 was read as CRFR2-BP antag 6, CRFR2-BP ag -7, V-ATPase pH -3 and NTR1 agonist 2.
Screening O=C(CSc1nnc(-c2ccccc2)o1)OCc1ccccc1 returned CRFR2-BP antag 4, CRFR2-BP ag 1, V-ATPase pH -5, NTR1 agonist 5 and VATPase regulator 3.
O=C(Nc1ccn(Cc2c(F)c(F)cc(F)c2F)n1)c1cccc(Cn2cc([N+](=O)[O-])cn2)c1 was read as CRFR2-BP antag -9, CRFR2-BP ag -2, V-ATPase pH 19*, NTR1 agonist 1 and VATPase regulator 1.
For COc1ccc(Cc2n[nH]c(=O)c3ccccc23)cc1OC the results were CRFR2-BP antag 6, CRFR2-BP ag 8, V-ATPase pH 22*, NTR1 agonist 0 and VATPase regulator 3.
CC1CCN(c2nc(-c3ccc(F)cc3)cc(C(F)(F)F)n2)CC1 was read as CRFR2-BP antag -23, CRFR2-BP ag 0, V-ATPase pH 8.6*, NTR1 agonist -1 and VATPase regulator 2.
O=C1CCC(=O)N1Cc1c(Cl)cccc1Cl was read as CRFR2-BP antag 1, CRFR2-BP ag -1, V-ATPase pH -2 and NTR1 agonist 0.
For Cc1cccc(NC(=O)C(=O)NNC(=O)c2ccc(C(C)(C)C)cc2)c1 the results were CRFR2-BP antag 32, CRFR2-BP ag 0, V-ATPase pH 1 and NTR1 agonist 0.
